Laboratory results taken from PubChem BioAssay (NCATS).
Records with an inconclusive call do not appear. Activity calls are given as the source filed them. Unless noted, calls follow the shape of the dose curve; as a rule, active = well fitted curve in either direction with a large enough effect (not every such curve was filed as active); inconclusive = small, poorly fitted or top-dose-only effect, or another doubt; inactive = flat fitted curve, though single readings scatter.

Assays:
[1] = NFAT Signaling Pathway (AID 444); details: Jurkat NFAT-bla M1, carbachol, beta-lactamase ratio, 5 h; at 17.2 µM (top of the series) unless noted;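 also: carbachol stimulus at about its EC50 of 1 µM final; % is scaled to controls: 0 for no effect and ±100 for the full control effect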
How it was run: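 Jurkat cells carrying an NFAT-driven β-lactamase reporter and co-transfected muscarinic M1 receptor were treated with compound plus carbachol (1 uM final, an EC50 level) for 5 h at 37 °C. CCF4 loading followed for 1 h at RT; 460/530 nm ratio gave %activity.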

[2] = Stat Signaling Pathway (AID 446); details: ME-180 SIE beta-lactamase reporter, IL-6 stimulated, 5 h; at 17.2 µM (top of the series) unless noted;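 also: ME-180 cervical cancer cells given 40 pM IL-6 alongside compound; SIE-controlled beta-lactamase reporter measured as 460/530 nm FRET emission ratio; % is scaled to controls: 0 for no effect and ±100 for the full control effect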
How it was run: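 Screening format detects activators and inhibitors alike: ME-180 SIE-bla cells stimulated at 40 pM IL-6 for 5 hrs with compound, then dual-emission beta-lactamase read at 405 nm excitation.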

[3] = target: Glucocorticoid receptor (Homo sapiens) (UniProt P04150); test: GR-GFP Redistribution (AID 450;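 active = compounds whose dose series gives a full or clear partial fitted curve of increased nuclear translocation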; also: potency is read from the fitted curve at half-maximal effect)
Chain of Glucocorticoid receptor (Homo sapiens) (P04150 whole entry, looked up, the tested form may be a part): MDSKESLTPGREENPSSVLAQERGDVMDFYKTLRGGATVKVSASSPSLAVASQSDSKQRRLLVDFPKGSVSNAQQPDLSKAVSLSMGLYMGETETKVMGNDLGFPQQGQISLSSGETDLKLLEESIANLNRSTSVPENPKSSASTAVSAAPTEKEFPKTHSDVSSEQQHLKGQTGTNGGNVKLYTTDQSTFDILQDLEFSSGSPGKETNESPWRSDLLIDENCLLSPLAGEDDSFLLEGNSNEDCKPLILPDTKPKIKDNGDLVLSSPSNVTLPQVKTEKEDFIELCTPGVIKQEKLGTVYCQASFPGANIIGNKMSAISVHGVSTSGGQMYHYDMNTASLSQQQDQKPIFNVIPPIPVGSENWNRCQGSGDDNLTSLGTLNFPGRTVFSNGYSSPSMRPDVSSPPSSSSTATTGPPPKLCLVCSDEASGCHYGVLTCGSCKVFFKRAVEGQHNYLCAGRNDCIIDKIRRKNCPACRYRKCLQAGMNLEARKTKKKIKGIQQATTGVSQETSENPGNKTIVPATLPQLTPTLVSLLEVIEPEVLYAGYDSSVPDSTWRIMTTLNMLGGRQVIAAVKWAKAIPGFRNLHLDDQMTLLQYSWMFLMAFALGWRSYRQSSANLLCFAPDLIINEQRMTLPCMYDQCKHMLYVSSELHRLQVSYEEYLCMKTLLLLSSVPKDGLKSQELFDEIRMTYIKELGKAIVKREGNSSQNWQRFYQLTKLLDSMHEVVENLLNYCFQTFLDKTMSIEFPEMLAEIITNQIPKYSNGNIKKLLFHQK

[4] = qHTS Assay for Identification of Small Molecule Agonists for Hypoxia Response Element Signaling Pathway (AID 914; active = well fitted activation curve with a large enough effect in the signal ratio, with a control signal flat, not every such curve was filed as active; the % refers to the signal ratio; also: potency is read from the fitted curve at half-maximal effect; as to activation: % of control where 0% means no effect); details: ME-180 (cervical carcinoma) HRE-bla reporter, beta-lactamase ratio, CoCl2, 17 h; activation: hits give high values
How it was run: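 HRE-bla ME-180 cells with beta-lactamase reporter under hypoxia response element, compounds with EC50 CoCl2 for 17 hours at 37 C. CCF4 substrate, 460nm/530nm emission ratio gave %Activity; AC50 from titration series.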

[5] = target: Glucocorticoid receptor (Homo sapiens) (UniProt P04150); test: GR-EFC Redistribution (AID 451; calls by dose curve; also: potency is read from the fitted curve at half-maximal effect); details: CHO-K1 GR-EFC translocation, beta-gal luminescence, 2 h
How it was run: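 CHO-K1 cells stably expressing nuclear-localized β-gal enzyme acceptor and GR fused C-terminally to the enzyme donor fragment; ligand-driven nuclear translocation restores β-gal by complementation. Compounds titrated up to 46 uM final, 2 h at 37 °C; luminescence read.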

[6] = target: Mitogen-activated protein kinase 10 (Mus musculus) (UniProt Q61831); test: JNK3 AlphaScreen Assay (AID 530);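 also: kinase came from lysate of stimulated human HepG2 cells; signal reports phosphorylation of biotinylated GST-cJun 1-79 at Ser73 with 10 µM ATP; % is scaled to controls: 0 for no effect and ±100 for the full control effect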
How it was run: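 Inhibitors reduce antibody binding to phosphorylated biotin-cJun, lowering AlphaScreen luminescence. Lysates from HepG2 cells pre-activated by IL-1beta plus TNF-alpha supplied JNK3; compounds were titrated.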

[7] = target: 3',5'-cyclic-AMP phosphodiesterase 4B (Homo sapiens) (UniProt Q07343); test: qHTS Assay for Inhibitors of PDE-IV (AID 607; active = well fitted activation curve with a large enough effect in the main read-out, with a control signal flat, not every such curve was filed as active; also: % of control where 0% means no effect)
Chain of 3',5'-cyclic-AMP phosphodiesterase 4B (Homo sapiens) (Q07343 whole entry, looked up): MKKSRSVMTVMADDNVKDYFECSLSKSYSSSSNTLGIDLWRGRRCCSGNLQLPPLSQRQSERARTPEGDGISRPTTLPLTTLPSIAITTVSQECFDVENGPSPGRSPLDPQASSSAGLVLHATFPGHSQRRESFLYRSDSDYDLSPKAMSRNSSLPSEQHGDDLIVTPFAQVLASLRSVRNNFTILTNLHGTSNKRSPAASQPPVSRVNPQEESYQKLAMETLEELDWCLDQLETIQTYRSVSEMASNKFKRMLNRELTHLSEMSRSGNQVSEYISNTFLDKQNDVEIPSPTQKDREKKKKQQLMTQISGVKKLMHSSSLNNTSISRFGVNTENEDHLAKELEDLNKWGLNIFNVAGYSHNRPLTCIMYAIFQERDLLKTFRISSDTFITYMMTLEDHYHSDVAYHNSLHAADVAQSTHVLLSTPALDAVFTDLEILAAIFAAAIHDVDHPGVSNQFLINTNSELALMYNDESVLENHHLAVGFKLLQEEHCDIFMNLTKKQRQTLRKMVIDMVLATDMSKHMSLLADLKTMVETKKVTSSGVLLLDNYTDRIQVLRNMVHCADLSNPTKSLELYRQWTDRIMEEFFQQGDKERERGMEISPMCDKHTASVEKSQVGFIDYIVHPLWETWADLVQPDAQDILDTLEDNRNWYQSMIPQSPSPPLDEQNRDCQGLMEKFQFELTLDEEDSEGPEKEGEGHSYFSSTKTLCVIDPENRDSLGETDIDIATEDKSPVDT
How it was run: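 The readout is membrane depolarisation from a cAMP-sensing CNG channel, detected with a potential dye at ex 535/em 590. Cells were HEK293-derived (endogenous PDE-IV) at 1000 cells/well, titrated up to 22.9 uM final.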

[8] = target: Guanine nucleotide-binding protein G(i) subunit alpha-1 (Homo sapiens) (UniProt P63096); test: qHTS Assay for Inhibitors of RGS12 GoLoco Motif Activity (Green Fluorophore) (AID 879; active = well fitted curve in the direction sought with a large enough effect; an effect the other way counts as inactive or inconclusive;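 also: 0% = labeled peptide with Gαi1 and full inhibition = labeled peptide alone without protein; negative values mean loss of peptide binding seen as reduced polarization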)
Chain of Guanine nucleotide-binding protein G(i) subunit alpha-1 (Homo sapiens) (P63096 whole entry, looked up): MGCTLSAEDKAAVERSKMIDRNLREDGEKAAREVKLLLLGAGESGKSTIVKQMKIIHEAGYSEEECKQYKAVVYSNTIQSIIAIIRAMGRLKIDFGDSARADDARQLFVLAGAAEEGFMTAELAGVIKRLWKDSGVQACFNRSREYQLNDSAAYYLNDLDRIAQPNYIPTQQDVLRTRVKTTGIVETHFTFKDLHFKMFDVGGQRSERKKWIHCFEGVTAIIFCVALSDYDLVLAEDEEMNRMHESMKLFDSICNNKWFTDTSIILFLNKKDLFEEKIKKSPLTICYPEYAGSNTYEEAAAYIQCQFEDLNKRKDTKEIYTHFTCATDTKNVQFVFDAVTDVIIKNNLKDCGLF
How it was run: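 Fluorescence polarization assay: 50 nM Gαi1 with 10 nM FITC-labeled RGS12 GoLoco peptide in 10 mM Tris pH 7.5, 150 mM NaCl, 0.1 mM GDP, 0.05% NP40, 10 min at room temperature with compound.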

[9] = qHTS Assay for Identification of Small Molecule Antagonists for Thrombopoietin (TPO) Signaling Pathway (AID 918; active = well fitted curve in the direction sought with a large enough effect; an effect the other way counts as inactive or inconclusive; also: potency is read from the fitted curve at half-maximal effect; nearly all actives have a fitted effect of over 60% in size); details: TPO-dependent cell signaling reporter, antagonist mode
How it was run: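 Murine Ba/F3 cells expressing human TPO receptor and a Glycoprotein IIb promoter-luciferase reporter, IL-3-starved overnight, treated with compound plus TPO at EC50 (26 pM final). After 24 h at 37 C, luminescence read to detect inhibitors.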

[10] = target: Pyruvate kinase (Leishmania mexicana) (UniProt Q27686); test: qHTS Validation Assay for Inhibitors of Leishmania Mexicana Pyruvate Kinase (AID 945; active = well fitted curve in the direction sought with a large enough effect; an effect the other way counts as inactive or inconclusive; also: potency is read from the fitted curve at half-maximal effect;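 as to activity change, negative = inhibition: 0% = DMSO only neutral control wells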)
Chain of Pyruvate kinase (Leishmania mexicana) (Q27686 2-499 E452W): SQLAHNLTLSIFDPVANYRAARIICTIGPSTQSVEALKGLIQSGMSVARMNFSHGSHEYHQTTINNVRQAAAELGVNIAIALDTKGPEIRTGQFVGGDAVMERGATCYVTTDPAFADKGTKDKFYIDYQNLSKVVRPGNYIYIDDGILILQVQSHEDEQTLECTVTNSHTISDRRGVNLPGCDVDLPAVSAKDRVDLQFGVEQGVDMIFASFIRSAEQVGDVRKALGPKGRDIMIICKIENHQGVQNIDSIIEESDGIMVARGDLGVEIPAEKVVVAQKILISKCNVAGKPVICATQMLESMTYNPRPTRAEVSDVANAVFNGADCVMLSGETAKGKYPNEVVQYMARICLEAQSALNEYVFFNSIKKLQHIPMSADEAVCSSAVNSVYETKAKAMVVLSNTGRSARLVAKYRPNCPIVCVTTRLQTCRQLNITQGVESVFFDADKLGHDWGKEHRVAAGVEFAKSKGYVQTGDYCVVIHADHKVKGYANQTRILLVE
How it was run: (§1)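 Eight-point qHTS titrations in triplicate, data normalized to DMSO neutral control. Reaction: 0.2 nM LmPYK E451W mutant, 0.5 mM PEP, 0.1 mM ADP, 7 mM MgCl2, pH 7.2, one hour at room temperature; luminescent ATP detection.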

[11] = target: Pyruvate kinase PKM (Homo sapiens) (UniProt P14618); test: qHTS Assay for Activators of Human Muscle Pyruvate Kinase (AID 954; active = well fitted curve in the direction sought with a large enough effect, not every such curve was filed as active;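 also: 0% = uninhibited enzyme and -100% = no enzyme or full thiadiazolimine inhibition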)
Chain of Pyruvate kinase PKM (Homo sapiens) (P14618 whole entry, looked up): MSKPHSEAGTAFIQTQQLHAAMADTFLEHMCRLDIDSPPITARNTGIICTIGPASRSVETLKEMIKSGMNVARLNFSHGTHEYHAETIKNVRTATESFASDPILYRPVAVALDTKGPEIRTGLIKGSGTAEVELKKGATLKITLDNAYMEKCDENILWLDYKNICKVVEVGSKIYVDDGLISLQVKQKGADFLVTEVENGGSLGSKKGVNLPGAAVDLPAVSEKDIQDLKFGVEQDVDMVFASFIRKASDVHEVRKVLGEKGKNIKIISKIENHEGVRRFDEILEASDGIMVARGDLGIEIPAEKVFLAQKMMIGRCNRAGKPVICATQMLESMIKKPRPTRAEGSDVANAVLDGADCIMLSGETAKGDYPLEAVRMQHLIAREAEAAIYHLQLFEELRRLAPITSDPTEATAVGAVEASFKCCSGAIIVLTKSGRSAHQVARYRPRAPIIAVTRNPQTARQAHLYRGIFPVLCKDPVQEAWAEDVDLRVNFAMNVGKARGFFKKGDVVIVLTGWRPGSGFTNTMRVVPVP
How it was run: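 Reaction: 0.1 nM purified PKM2 with 0.5 mM phosphoenolpyruvate and 0.1 mM ADP, room temperature, 1 h. Readout: luciferase-based ATP luminescence after stop reagent. Activators judged against a 0.3 nM enzyme column.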

[12] = target: Alpha-galactosidase A (Homo sapiens) (UniProt P06280); test: Counterscreen for Glucocerebrosidase Inhibitors: qHTS Assay for Human alpha-Galactosidase at pH 4.5 (AID 992; active = well fitted curve in the direction sought with a large enough effect; an effect the other way counts as inactive or inconclusive; also: 0% is about no effect)
Chain of Alpha-galactosidase A (Homo sapiens) (P06280 whole entry, looked up): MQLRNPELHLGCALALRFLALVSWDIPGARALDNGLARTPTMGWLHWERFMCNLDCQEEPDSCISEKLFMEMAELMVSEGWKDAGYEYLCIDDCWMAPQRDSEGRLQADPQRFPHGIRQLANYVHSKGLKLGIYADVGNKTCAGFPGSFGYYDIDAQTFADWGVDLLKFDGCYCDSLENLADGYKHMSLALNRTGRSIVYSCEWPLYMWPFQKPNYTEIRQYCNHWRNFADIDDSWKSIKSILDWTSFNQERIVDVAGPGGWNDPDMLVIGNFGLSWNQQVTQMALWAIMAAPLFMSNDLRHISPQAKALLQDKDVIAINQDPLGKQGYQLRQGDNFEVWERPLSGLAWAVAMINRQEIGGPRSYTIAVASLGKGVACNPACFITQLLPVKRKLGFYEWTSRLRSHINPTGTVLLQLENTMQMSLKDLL
How it was run: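 Concentration-response curves (0.7 nM to 77 uM final) were modeled with the Hill equation to give AC50. Reactions: 2 nM enzyme, 80 uM fluorogenic alpha-galactoside, pH 4.5 citric acid buffer, 20 min, room temperature.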

[13] = target: alpha-glucosidase (Oryza sativa, rice) (UniProt Q653V4); test: Counterscreen for Glucocerebrosidase Inhibitors: qHTS Assay for Rice alpha-Glucosidase at pH 5.0 (AID 997; active = well fitted curve in the direction sought with a large enough effect; an effect the other way counts as inactive or inconclusive;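 also: 0% = full activity with enzyme and -100% = basal without enzyme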)
How it was run: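 Rice alpha-glucosidase (4 nM final) with 400 uM 4-methylumbelliferyl-alpha-D-glucopyranoside in citrate buffer pH 5.0, 20 min at room temperature, stopped at pH 10; fluorescence 365/440 nm, compounds 0.7 nM–77 uM, AC50 from Hill fits.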

[14] = target: Muscarinic acetylcholine receptor M1 (Rattus norvegicus) (UniProt P08482); test: qHTS Assay for Antagonists of Acetylcholine Muscarinic M1 Receptor: Kinetic Measurement of Intracellular Calcium Response (AID 943; active = well fitted curve in the direction sought with a large enough effect; an effect the other way counts as inactive or inconclusive; also: nearly all actives have a fitted effect of over 75% in size)
Chain of Muscarinic acetylcholine receptor M1 (Rattus norvegicus) (P08482 whole entry, looked up): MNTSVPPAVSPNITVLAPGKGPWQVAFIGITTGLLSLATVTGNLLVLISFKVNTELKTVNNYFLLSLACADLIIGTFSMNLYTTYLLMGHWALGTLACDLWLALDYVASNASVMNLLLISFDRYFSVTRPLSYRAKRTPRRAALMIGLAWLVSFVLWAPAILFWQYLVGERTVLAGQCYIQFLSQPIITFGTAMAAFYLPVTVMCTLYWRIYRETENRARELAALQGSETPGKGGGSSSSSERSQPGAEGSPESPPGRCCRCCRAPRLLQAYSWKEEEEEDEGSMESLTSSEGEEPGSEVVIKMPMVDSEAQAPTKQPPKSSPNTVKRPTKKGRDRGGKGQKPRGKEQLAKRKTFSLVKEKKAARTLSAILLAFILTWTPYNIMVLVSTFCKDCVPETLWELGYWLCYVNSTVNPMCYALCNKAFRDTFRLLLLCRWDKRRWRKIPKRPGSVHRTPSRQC
How it was run: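 CHO cells expressing rat M1 receptor, Fluo-4 loaded, preincubated 10 min with compound, then stimulated with EC80 carbachol (100 nM final). Kinetic calcium fluorescence over 4 min; response taken as peak over basal signal.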

[15] = target: Muscarinic acetylcholine receptor M1 (Rattus norvegicus) (UniProt P08482); test: qHTS Assay for Antagonists of Acetylcholine Muscarinic M1 Receptor: Measurement of IP-One Response (AID 944; active = well fitted curve in the direction sought with a large enough effect; an effect the other way counts as inactive or inconclusive; also: nearly all actives have a fitted effect of over 75% in size)
How it was run: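 CHO cells stably expressing rat M1, pretreated 10 min with compound, then stimulated 30 min with carbachol at EC80 (200 nM) in LiCl-containing buffer pH 7.4; IP1 accumulation read by HTRF competition (665/620 nm).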

[16] = target: Pyruvate kinase PKM (Homo sapiens) (UniProt P14618); test: qHTS Assay for Inhibitors of Human Muscle Pyruvate Kinase (AID 958; active = well fitted curve in the direction sought with a large enough effect; an effect the other way counts as inactive or inconclusive)
How it was run: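 Screening used highly purified human pyruvate kinase M2 under submaximal activity, with PEP at its Km and ADP below Km. After an hour at room temperature, ATP was read by luciferase luminescence.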

[17] = target: Pyruvate kinase (Leishmania mexicana) (UniProt Q27686); test: qHTS Validation Assay for Activators of Leishmania Mexicana Pyruvate Kinase (AID 959; active = well fitted curve in the direction sought with a large enough effect; an effect the other way counts as inactive or inconclusive)
How it was run: as §1

[N-]=[N+]=CC(=O)c1ccnc(C(=O)C=[N+]=[N-])c1
inactive: activity change, negative = inhibition [1] -17.4% | activity, negative = inhibition [2] -1.87% | Potency [3] > 20.6 µM

CSc1nnc2n(C3CCCCC3)c(=O)c3c4c(sc3n12)CCCC4
inactive: activity change, negative = inhibition [1] 3.83% | activity, negative = inhibition [2] 14.1% | Potency [3] > 20.6 µM

CCOc1cc2nc(-c3ccc(OC)c(OC)c3)nc(N3CCOCC3)c2cc1OC
inactive: activity change, negative = inhibition [1] -10.2% | activity, negative = inhibition [2] -21.5% | Potency [3] > 20.6 µM

Cc1cc(C)c(-n2c(O)c(C=NCCN3CCOCC3)c(=O)[nH]c2=O)c(C)c1
inactive: activity change, negative = inhibition [1] 7.98% | activity, negative = inhibition [2] 4.18% | Potency [3] > 20.6 µM | activation [4] -6.53%

CN(C)C/C(Cl)=C(\Cl)c1ccccc1
inactive: activity, negative = inhibition [2] -22.6% | Potency [3] > 20.6 µM
active: activity change, negative = inhibition [1] -119%

CCc1ccccc1NC(=O)CSC1=C(C#N)C(c2ccc(O)c(OC)c2)C2=C(CCCC2=O)N1 (configuration not stated)
inactive: activity change, negative = inhibition [1] 2.67% | activity, negative = inhibition [2] -5.76% | Potency [3] > 20.6 µM

NC(=O)CSc1nnc2n(-c3ccccc3)c(=O)c3c4c(sc3n12)CCCCC4
inactive: activity change, negative = inhibition [1] -30% | activity, negative = inhibition [2] 9.67% | Potency [3] > 20.6 µM

CCSC1=C(C#N)C(c2cccs2)C(C(=O)OC)=C(C)N1 (configuration not stated)
inactive: activity change, negative = inhibition [1] 2.23% | activity, negative = inhibition [2] -15.6% | Potency [3] > 20.6 µM

Nc1c(Br)cc2oc(-c3ccccc3)nc2c1Br
inactive: activity change, negative = inhibition [1] 4.7% | activity, negative = inhibition [2] 14.6% | Potency [3] > 20.6 µM

COc1ccc(NC(=O)CSC2=C(C#N)C(c3ccco3)C3=C(CCCC3=O)N2)c(OC)c1 (configuration not stated)
inactive: activity change, negative = inhibition [1] -6.5% | activity, negative = inhibition [2] -8.16% | Potency [3] > 20.6 µM | activation [4] -27.4%

O=C(O)C1CC=CCC1C(=O)N1CCN(c2nc(-c3ccccc3)c3ccccc3n2)CC1 (configuration not stated)
active: Potency [4] 3.98 µM
inactive: activity change, negative = inhibition [1] -12% | activity, negative = inhibition [2] 9.49% | Potency [3] > 20.6 µM

CCOc1ccc(-c2nnc3sc(COc4ccccc4)nn23)cc1
inactive: activity change, negative = inhibition [1] 4.76% | activity, negative = inhibition [2] 4.42% | Potency [3] > 20.6 µM

CN1CCc2cc(O)c(O)cc2[C@H](c2ccccc2)C1
inactive: activity change, negative = inhibition [1] -1.87% [at 38 µM] | activity, negative = inhibition [2] -12.3% [at 38 µM] | Potency [3] > 46 µM | Potency [5] > 46 µM | Potency [6] | Potency [7] | outcome [8] | Potency [10] | outcome [11] | outcome [12] | outcome [13]
active: Potency [9] 10 µM

COc1cccc(C2C(C#N)=C(N)Oc3cc(C)[nH]c(=O)c32)c1OC (configuration not stated)
inactive: activity change, negative = inhibition [1] 0.0621% | activity, negative = inhibition [2] -3.84% | Potency [3] > 20.6 µM

CCOC(=O)CSc1nc(-c2ccc3c(c2)OCO3)ccc1C#N
inactive: activity change, negative = inhibition [1] 18.5% | activity, negative = inhibition [2] 4.79% | Potency [3] > 20.6 µM

CCCOc1ccc(N2C(=O)C3ON(c4ccccc4)C(c4ccc(O)c(OC)c4)C3C2=O)cc1 (configuration not stated)
inactive: activity change, negative = inhibition [1] 10.7% | activity, negative = inhibition [2] -20% | Potency [3] > 20.6 µM

Cn1c(=O)c2c(nc(Oc3ccc4c(c3)OCO4)n2Cc2ccc(Br)cc2)n(C)c1=O
inactive: activity change, negative = inhibition [1] -5.35% | activity, negative = inhibition [2] -4.55% | Potency [3] > 20.6 µM

Cn1c2ccccc2c2nn(-c3ccccc3)c(=O)cc21
inactive: activity change, negative = inhibition [1] 2.73% | activity, negative = inhibition [2] 6.09% | Potency [3] > 20.6 µM

CCOc1ccc(C2C(C#N)=C(N)Oc3cc(C)n(CCN4CCOCC4)c(=O)c32)cc1OCC (configuration not stated)
inactive: activity change, negative = inhibition [1] 7.01% | activity, negative = inhibition [2] 0.201% | Potency [3] > 20.6 µM

COc1ccc(N/C(=N\c2nc(C)cc(C)n2)NC(=O)C(C)C)cc1OC
inactive: activity change, negative = inhibition [1] 21.2% | activity, negative = inhibition [2] -1.06% | Potency [3] > 20.6 µM

CC[C@]1(O)C[C@H]2CN(CCc3c([nH]c4ccccc34)[C@](C(=O)OC)(c3cc4c(cc3OC)N(C)[C@@H]3[C@](O)(C(=O)OC)[C@H](OC(C)=O)[C@]5(CC)C=CCN6CC[C@]43[C@@H]65)C2)C1
inactive: activity change, negative = inhibition [1] 0.463% [at 38 µM] | activity, negative = inhibition [2] -18.9% [at 38 µM] | Potency [3] > 46 µM | Potency [5] > 46 µM | Potency [6] | Potency [7] | outcome [8] | Potency [10] | outcome [11] | outcome [12] | outcome [13]

Cc1cc(=O)n2[nH]c(N3C(=O)CCC3=O)nc2n1
inactive: activity change, negative = inhibition [1] -4.69% | activity, negative = inhibition [2] 11.6% | Potency [3] > 20.6 µM

O=C(/C=C\c1ccc(O)cc1)c1ccc(O)cc1O
active: Potency [10] 12.6 µM | Potency [16] 15.8 µM
inactive: activity change, negative = inhibition [1] -30% [at 38 µM] | activity, negative = inhibition [2] 25.4% [at 38 µM] | Potency [3] > 46 µM | Potency [5] > 46 µM | Potency [6] | Potency [7] | outcome [8] | Potency [14] | Potency [15] | outcome [11] | Potency [17] | outcome [12] | outcome [13]

COC(=O)c1ccn(C(=O)c2ccc(Cl)cc2)n1
inactive: activity change, negative = inhibition [1] -8.81% | activity, negative = inhibition [2] -10.2% | Potency [3] > 20.6 µM

COc1ccc(C2/C(=C(/O)c3ccc(OC(C)C)cc3)C(=O)C(=O)N2CCCN2CCOCC2)cc1 (configuration not stated)
inactive: activity change, negative = inhibition [1] -1.06% | activity, negative = inhibition [2] -10.9% | Potency [3] > 20.6 µM
